Data reported in PubChem BioAssay (EPA / NIEHS).
Records with an inconclusive call do not appear. Activity calls are given as the source filed them. How the source made its calls: active means hit-call score of the fitted dose curve at least 0.9, where 1 is the maximum; inconclusive means response in the unintended direction; inactive means score below 0.9.

Read-out: glucuronosyltransferase (UGT1A1), UGT1A1 (gene 54658)
Assay: CLD_UGT1A1_48hr: CellzDirect (CLD) Gene Expression Assay for glucuronosyltransferase (UGT1A1) at 48 hours (AID 2283709);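 further: actives increase expression relative to DMSO so potency refers to induction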
Protocol: CLD_48hr is a cell-based, multiplexed-readout assay that uses hepatocyte, a human liver primary cell, with measurements taken at 48 hours after chemical dosing in a 96-well plate.CLD_UGT1A1_48hr is one of 16 assay component(s) measured or calculated from the CLD_48hr assay. It is designed to make measurements of mRNA induction, a form of inducible reporter, as detected with chemiluminescence signals by Quantitative Nuclease Protection Assay (qNPA) technology.Data from the assay component CLD_UGT1A1_48hr was analyzed at the endpoint, CLD_UGT1A1_48hr, in the positive analysis fitting direction relative to DMSO as the negative control and baseline of activity. Using a type of inducible reporter, gain-of-signal activity can be used to understand changes in the reporter gene as they relate to the gene UGT1A1. Furthermore, this assay endpoint can be referred to as a primary readout. To generalize the intended target to other relatable targets, this assay endpoint is annotated to the transferase intended target family, where subfamily is glucuronosyltransferase.
Human hepatocyte cultures were treated daily for two consecutive days with fresh dosing solutions containing appropriate concentrations of the 320 ToxCast chemicals (chemical identities were blinded to CellzDirect and other ToxCast collaborators), vehicle control (0.2% DMSO), and positive control inducers as summarized in Table 1. Due to the large number of treatment groups and chemicals examined, the ToxCast chemicals were divided into two groups (spanning two independent cultures of hepatocytes from separate donor preparations (Hu778: ToxCast plates 1 and 2; Hu776: ToxCast plates 3 and 4). Each preparation of human hepatocyte cultures was treated with respective vehicle control, medium only control, set of six positive controls/reference chemicals for the five hepatic receptor pathways, and a subset of eight of the ToxCast chemicals (indoxacarb, pyrithiobac-sodium, norflurazon, cyhalofop-butyl, methomyl, thiram, acetochlor, and propiconazole). These replicate data, coupled with internal replicates designed within the blinded ToxCast chemical library, provided additional data to evaluate interindividual differences between hepatocyte preparations and their potential impact on chemical profiles.Cell morphology and integrity were evaluated using phase-contrast microscopy as an indicator of hepatocyte cell health (Tyson & Green, 1987). Cultures for each treatment group (i.e., media, vehicle [0.2% DMSO], positive control inducers [multiple concentrations], and the ToxCast chemicals [multiple concentrations]) were observed and cell morphology was assessed relative to vehicle control cultures at each harvest time point (0, 6, 24, or 48 h). […] Images were evaluated at the conclusion of the study to assess changes in cell integrity and account for the effects of chemical exposure on uncharacteristic changes in concentration-dependent gene expression profiles. The results from these determinations of apparent cytotoxicity were annotated (yes/no) alongside the corresponding qNPA data for reference.At the conclusion of each treatment period, hepatocyte cultures (96-well) were washed with 1 volume of HBSS, lysed by addition of 25 ul ArrayPlate lysis buffer (HTG, Tucson, AZ), and 70 ul/well of Denaturation Oil, denatured by incubation at 95C for 10 min, and frozen at approximately -70C until analysis by nuclease protection assay (qNPA) (Roberts et al., 2007). For qNPA analysis, cell lysates were thawed at 50C for approximately 30 min, qNPA probes were added, and samples were incubated at 95C for 10 min to begin the detection process by denaturing the target RNA, dissociating the duplexes and secondary structure hybridization. At the conclusion of the hybridization period, S1 nuclease reagent was added to each sample to digest all nonprotected nucleotides at 50C for 60-90 min. […]

Structure (SMILES) | AC50 | outcome
CCCN(CCC)c1c([N+](=O)[O-])cc(C(F)(F)F)c(N)c1[N+](=O)[O-] | 3.96 µM (active) | –
CCOC(=O)NCCOc1ccc(Oc2ccccc2)cc1 | 20 µM (active) | –
CC(C)(C)[C@@H](O)[C@@H](Cc1ccc(Cl)cc1)n1cncn1 | – | inactive
O=C(Nc1ccc([N+](=O)[O-])cc1Cl)c1cc(Cl)ccc1O | – | inactive
c1ccc2[nH]c(-c3cscn3)nc2c1 | – | inactive
OB(O)O | – | inactive
CSC(=O)c1cccc2nnsc12 | – | inactive
COC(=O)CSc1cc(N=c2sc(=O)n3n2CCCC3)c(F)cc1Cl | 5.72 µM (active) | –
Oc1ccc(C(c2ccc(O)cc2)C(Cl)(Cl)Cl)cc1 | – | inactive
CCOC(=O)COc1cc(-n2ncc(C(F)(F)F)c(C)c2=O)c(F)cc1Cl | – | inactive
CCCCC(CC)CN1C(=O)C2C3C=CC(C3)C2C1=O (stereo not given) | – | inactive
COc1nc(C)nc(NC(=O)NS(=O)(=O)c2ccccc2OCCCl)n1 | – | inactive
COC(=O)c1c(Cl)nn(C)c1S(=O)(=O)NC(=O)Nc1nc(OC)cc(OC)n1 | – | inactive
CC1(C)C(C=C(Cl)Cl)C1C(=O)OCc1cccc(Oc2ccccc2)c1 (stereo not given) | 3.97 µM (active) | –
CCCN(CCC)C(=O)SCC | – | inactive
C#CCOC(=O)[C@@H](C)Oc1ccc(Oc2ncc(Cl)cc2F)cc1 | – | inactive
CCCCCOC(=O)COc1cc(N2C(=O)C3=C(CCCC3)C2=O)c(F)cc1Cl | – | inactive
CCSC(=O)N(CC(C)C)CC(C)C | – | inactive
COCCO | – | inactive
COC(=O)c1ccc(I)cc1S(=O)(=O)NC(=O)Nc1nc(C)nc(OC)n1 | – | inactive

Structure (SMILES) | AC50 | outcome
COC(=O)c1ccccc1C(=O)O | – | inactive
CN(C)C(=O)Nc1ccc(Cl)c(Cl)c1 | – | inactive
CCOC(=O)C(C)Oc1ccc(Oc2nc3ccc(Cl)cc3o2)cc1 (stereo not given) | – | inactive
COC(=O)c1cccc(C)c1S(=O)(=O)NC(=O)Nc1nc(OCC(F)(F)F)nc(N(C)C)n1 | – | inactive
CCCCOCCOCCOCc1cc2c(cc1CCC)OCO2 | 2.22 µM (active) | –
CCCCOC(=O)[C@@H](C)Oc1ccc(Oc2ccc(C(F)(F)F)cn2)cc1 | – | inactive
CCCCCCC(C)OC(=O)COc1nc(F)c(Cl)c(N)c1Cl (stereo not given) | – | inactive
CCOC(=O)[C@H](C)Oc1ccc(Oc2nc3ccc(Cl)cc3o2)cc1 | – | inactive
CC(C)(c1ccc(O)cc1)c1ccc(O)cc1 | – | inactive
CCCCC(CC)COC(=O)c1ccccc1C(=O)O (stereo not given) | – | inactive
CCC(C)OC(=O)N1CCCCC1CCO (stereo not given) | – | inactive
C=CCOC(Cn1ccnc1)c1ccc(Cl)cc1Cl (stereo not given) | – | inactive
COC(=O)c1ccccc1S(=O)(=O)NC(=O)Nc1nc(OC(F)F)cc(OC(F)F)n1 | – | inactive
CCC(O)=C1C(=O)CC(C(=O)O)CC1=O (stereo not given) | – | inactive
O=C(O)C1(C(=O)Nc2ccc(Cl)cc2Cl)CC1 | – | inactive
CCN(Cc1c(F)cccc1Cl)c1c([N+](=O)[O-])cc(C(F)(F)F)cc1[N+](=O)[O-] | – | inactive
CCCOC(=O)NCCCN(C)C | – | inactive
CCN(CC)C(=O)c1cccc(C)c1 | – | inactive
COC(=O)c1ccc(CNS(C)(=O)=O)cc1S(=O)(=O)NC(=O)Nc1nc(OC)cc(OC)n1 | – | inactive
COc1c(Cl)ccc(Cl)c1C(=O)O | – | inactive
